The supplement of paper PMC6555819

Tests used:
Test in all cases: PBM binding z-score (relative to random genomic background probes); higher = stronger binding; sequences stand for … in GC…GCGATTGACAGCGTAGAATGAAGG
[1] = system: RARb homodimer (NR concentration 270 nM)
In short: (§1)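 Binding buffer was PBS pH 7.4 with 2% milk, 0.02% Triton X-100, 1 mM DTT, 0.2 mg/mL BSA and 0.4 mg/ml salmon testes DNA. In it, ligand-free nuclear receptor dimers were incubated 1 h on custom Agilent 4×180K protein-binding microarrays carrying double-stranded probes. Antibodies against each partner (one per run) detected binding, and z-scores were calculated against random background probes after regression normalization of scanned fluorescence.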

[2] = system: RARg:RXRa (NR concentration 270 nM, RXRa partner concentration 90 nM)
In short: as §1

[3] = system: RARg homodimer (NR concentration 270 nM)
In short: as §1

[4] = system: RXRa DBDmut IVT, anti-RXR (DBD mutation: RXRa K156A/R161A, NR concentration 90 nM)
In short: as §1

[5] = system: RXRa homodimer (NR concentration 180 nM)
In short: as §1

[6] = system: THRa:RXRa (NR concentration 90 nM, RXRa partner concentration 90 nM)
In short: as §1

[7] = system: THRa homodimer (NR concentration 90 nM)
In short: as §1

[8] = system: VDR:RXRa (NR concentration 270 nM, RXRa partner concentration 90 nM)
In short: as §1

[9] = system: VDR homodimer (NR concentration 270 nM)
In short: as §1

| Sequence | PBM binding z-score [1] | PBM binding z-score [2] | PBM binding z-score [3] | PBM binding z-score [4] | PBM binding z-score [5] | PBM binding z-score [6] | PBM binding z-score [7] | PBM binding z-score [8] | PBM binding z-score [9] |
| --- | --- | --- | --- | --- | --- | --- | --- | --- | --- |
| AGTCAAAGTTCATCTACGTAACGTAAGATATGCT | 3.64 | 5.4 | 6 | 4.59 | 4.55 | 1.88 | -0.445 | 4.77 | 4.34 |
| AGAATGAGGTTACCAAAGATCTGGGAAACGCTTG | 0.57 | 1.94 | 1.49 | 0.786 | 2.42 | 2.51 | 0.542 | 0.954 | 0.122 |
| ATCACTAGGTAACCAAGTTCAGTGAATGCCGAAC | 1.26 | 0.732 | 0.632 | 0.466 | 0.53 | 1.32 | 0.313 | 3.92 | 2.41 |
| ATACCAACGTGATCGTGAGGTCGTTGATACTAAC | 0.904 | 0.317 | 0.269 | 0.532 | 0.915 | 2.36 | 1.73 | 1.8 | 2.32 |
| CAAACTAGGTCACCGGATGGTCAAAGTCCGCATG | 4.02 | 5.82 | 5.58 | 1.74 | 4.05 | 3.57 | 1.85 | 2.78 | 1.1 |
| CGAACTAGGTCATTAACAGGACAGTGAATAGTAA | 2.34 | 4.13 | 4.05 | 2.35 | 2.29 | 2.76 | 0.884 | 1.77 | 1.15 |
| TAGCTTAGGTCATGGGCCAGTATACCACGCGAAC | 3.13 | 4.31 | 4.67 | 0.975 | 3.74 | 3.68 | 2.42 | 2.15 | 0.172 |
| ATCTGTAGGTTAAGGGTCATTCAGGTTGGTTCGC | 4.02 | 5.03 | 3.89 | 2.02 | 6.57 | 3.69 | 2.07 | 5.77 | 4.28 |
| TAGCCTAGGACATTGGGCCAGTATAGTACGCATC | -0.251 | -0.0558 | 0.0958 | -0.671 | -0.0784 | 0.281 | -0.00513 | -0.544 | -0.291 |
| GGAACGAGGGCAAAGTTGTTAGCATCTGTCGACG | 1.15 | 1.47 | 1.48 | 2.61 | 1.11 | 1.12 | -0.449 | 1.09 | 1.32 |
| GCTTACGGGTCAAAGGGTATAGCATGAATAGAAT | 2.63 | 5.24 | 4.04 | 2.41 | 7.03 | 2.8 | -0.191 | 5.84 | 1.45 |
| GCGACTGGGGCATCAGCATGTTACCATAACTTAA | 0.222 | 0.263 | 0.143 | 0.363 | 0.217 | 0.125 | -0.404 | -0.304 | -0.64 |
| TCTATTAGTTGAAGGGCAACCGACGAGTCCGTTT | 1.41 | 0.635 | 0.786 | 1.57 | 0.701 | 0.419 | 0.09 | 1.09 | 1.87 |
| CCTCCTAGGTCAATGGTCAGCTAAAGCAGCTCGC | 3.17 | 3.66 | 4.2 | 1.03 | 2.16 | 2.61 | 1.17 | 1.29 | 0.912 |
| AGTCAAAGTCCATCTAGGTAACGTAAGATATGCT | 0.564 | 0.538 | 1.09 | 1.23 | -0.0358 | 1.14 | 0.0644 | 0.131 | 0.572 |
| TCTTGTAAATCAAAGGTTAAGAAAGCCGAAGCCT | 1.35 | 1.39 | 0.692 | 0.749 | 2.24 | 0.996 | -0.284 | 1.07 | -0.116 |
| GCAGGCAGGTGAAACGCAGGTAACTCAGGGTGGC | -0.0937 | 0.946 | 0.484 | -0.721 | 0.329 | 1.58 | -0.371 | 0.85 | -0.723 |
| TCTTGTAGATGAGCAGGTTAAGAAAGCTGGCCAA | -0.681 | -0.327 | -0.525 | -0.188 | 0.00792 | -0.277 | -0.72 | -0.0672 | -0.433 |
| GCTCGGAGGACAAGGTCTGAGCTTTGTCCGTAGA | 0.301 | -0.104 | 0.27 | -0.359 | -0.785 | 0.705 | -0.422 | -0.681 | -0.592 |
| CCGACTGGGGCTGAAAGGTTACCATACCATCCGG | 1.92 | 1.33 | 0.724 | -0.859 | 1.75 | 0.974 | -0.189 | 0.343 | -0.252 |
| AGAACGAGCGCAATGAGTTGATAGCACGGGTGGC | -0.96 | -0.134 | -0.287 | -0.213 | -0.0749 | -0.609 | -1.01 | -0.0491 | 0.00307 |
| CGTCCAAGGTCAATGGTCAGTGAAGAGATGACGG | 4.04 | 5.46 | 6.07 | 3.36 | 4.67 | 3.6 | 2.11 | 3.55 | 2.25 |
| CCAGCTAGGTCATGGTCAGCTAATCTACAGTATG | 3.2 | 3.81 | 4.16 | 1.61 | 2.86 | 2.8 | 1.25 | 1.6 | 0.247 |
| CGAACTAGGTCATTGACAGGACACTGAATAGTAA | 2.8 | 4.6 | 3.84 | 2.58 | 2.46 | 3.03 | 1.06 | 2.52 | 1.18 |
| ATCGAAAGGTCGGGAGGTGAGTATACAGAAAGGC | 2.92 | 3.82 | 3.34 | 0.594 | 3.58 | 2.21 | 0.967 | 2.24 | 0.718 |
| AGAGTGAGGTTAAGATCAGGGAAACAGAATACAT | 1.46 | 2.28 | 1.68 | 0.869 | 2.52 | 2.6 | 1.3 | 1.62 | 1.06 |

| Sequence | PBM binding z-score [1] | PBM binding z-score [2] | PBM binding z-score [3] | PBM binding z-score [4] | PBM binding z-score [5] | PBM binding z-score [6] | PBM binding z-score [7] | PBM binding z-score [8] | PBM binding z-score [9] |
| --- | --- | --- | --- | --- | --- | --- | --- | --- | --- |
| TAGCCTAGGTCATTCAGGTGCCAGTATAGAAAGC | 2.67 | 4.44 | 3.98 | 1.73 | 2.97 | 3.13 | 1.06 | 3.1 | 1.66 |
| CGAACTAGGTCAGAACAGGACAGTCAAGGATGAT | 2.26 | 2.65 | 3.09 | 0.873 | 1.35 | 3.42 | 0.288 | 0.754 | 0.29 |
| ACTTACGGGTCAACGAGGTTATAGTACGCGTATA | 3.9 | 5.7 | 5.01 | 2.85 | 6.32 | 4.14 | 1.34 | 7.78 | 4.38 |
| ATCGAAAGGTCGAGGTGTGTATAGAGAAAGGGAA | 2.82 | 4.23 | 4.18 | 0.84 | 4.06 | 2.05 | 0.277 | 2.32 | 0.444 |
| TAGCCTAGGTCATGGGCCAGTATGCCACGCGAAC | 3.09 | 4.15 | 4.47 | 0.363 | 3.54 | 3.07 | 1.16 | 1.98 | 0.214 |
| CAAACTAGGTAAAGAGGTCAAAGTCCGCTTCCCG | 4.1 | 5.02 | 4 | 2.13 | 5.62 | 3.75 | 1.47 | 4.92 | 4.05 |
| CCTAGTTGTTCAAGGTCACACACGCTATAGGTAC | 4.25 | 4.69 | 4.87 | 2.65 | 4.92 | 4.3 | 4.9 | 4.49 | 4.98 |
| ATATGTAGGTAAGCTGGGGTCATTCAGACTAGGC | 3.48 | 3.82 | 2.24 | 1.8 | 5.36 | 4.65 | 3.38 | 5.49 | 4.3 |
| ATCTCTAGGTGACAAGTTCAGTGAAAGAGAGGAC | 2.34 | 2.03 | 1.82 | 0.449 | 1.09 | 1.71 | 0.652 | 1.63 | 2.05 |
| CGATCGAGGGCATGAGTTGATAGCAAATGCCGAT | 0.615 | 1.06 | 1.18 | 1.75 | 0.725 | 1.04 | -0.645 | 0.973 | 1.5 |
| ACTTACGGGTCAACGAGGTTATAGCGCGCGTATA | 3.76 | 5.67 | 5.32 | 2.92 | 6.24 | 4.09 | 0.869 | 7.58 | 4.01 |
| CGAACGAGGGCATGAGTTAATAGCAAATGCCGAT | 0.53 | 1.2 | 1.61 | 2.14 | 0.895 | 1.13 | -0.42 | 0.731 | 1.02 |
| ATCGAAAGGTCGACGAGATGAGTATACACCGTTT | 2.29 | 3.91 | 3.95 | 1.01 | 4.04 | 1.72 | -0.43 | 2.46 | 0.403 |
| TCGAGGAGGTTAGTCGGGGCATTCAGCCAACATA | 1.08 | 0.581 | 0.486 | 0.514 | 0.67 | 2.08 | 0.602 | 3.8 | 1.04 |
| TCTCGTAGATCAGCAGGTTAAGAAAGCTGGCCAA | -0.209 | -0.0899 | -0.67 | 0.451 | 0.405 | 0.0434 | -0.546 | 0.21 | -0.597 |
| TTACCAAAGTGAGCTGAGGTCGTTGATCCAACTC | 0.526 | 0.117 | -0.105 | -0.0811 | 0.805 | 3.02 | 1.36 | 1.84 | 1.95 |
| GCTTGTAGATAAAGGTTAAGAAAGACTAAGCTAA | 0.948 | 1.29 | 1 | -0.0132 | 1.86 | 1 | -0.76 | 0.626 | -0.0184 |
| ATATGTAGGTAATCGGGTCATTCAGTTTGCGCAT | 2.15 | 2.06 | 1.32 | 1.13 | 2.55 | 3.16 | 2.46 | 4.7 | 3.14 |
| GATACAGGGTCAAGGCCAGAGTTCGCGTATTGAT | 4.11 | 5.64 | 5.19 | 2.9 | 6.18 | 3.64 | 1.21 | 5.31 | 4.76 |
| ATATGTAGGTTATCGGGTCATTCCGTTTGCGCAT | 3.06 | 3.32 | 2.35 | 1.67 | 3.38 | 3.36 | 2.82 | 3.86 | 3.21 |
| TAGCCTTGGTCAGATCGGGCCAGTATACGCTATA | -0.204 | -0.284 | 0.118 | -1.12 | -0.507 | 1.29 | -0.783 | -0.557 | -0.709 |
| GCTAATAGTTGAAAGGGCAACCGAATGATTCTCG | 2.13 | 1.68 | 1.44 | 0.805 | 1.76 | 0.716 | -0.4 | 0.767 | 0.235 |
| CCAACTAGGTCACCGGAAGGTCAAAGTCCGCATG | 5.63 | 8.38 | 7.43 | 2.32 | 7.28 | 4.43 | 3.16 | 5.87 | 3.75 |
| ATATGTAGGTTGGCTGGGGTCATTCAGACTAGGC | 3.37 | 3.5 | 2.19 | 1.81 | 5.15 | 4.72 | 3.62 | 5.67 | 5.57 |
| GCTGCTAGGTCAACTGATCGTCAGCTAAAGCTCG | 3.16 | 4.5 | 5.79 | 1.38 | 2.8 | 2.73 | 0.546 | 1.13 | -0.532 |
| TAGCCTAGGTCATACGGGCCAGTATAGTGTCGGC | 2.87 | 3.74 | 4.43 | 0.941 | 3.22 | 2.92 | 0.814 | 3.08 | 0.783 |
